Compound activity from PubChem BioAssay.
This is a sample that favours compounds with a hit; in the whole collection about 9.3% have one here.
VACV Venus inh: vaccinia inhibition (Venus reporter) | Potency, µM (top dose mostly 36.5 µM), without a hit: at the highest dose activity change, negative = inhibition, usual class: inhibitors | AID 720580 | Vaccinia virus Venus reporter expression, fluorescence | hit rate 0.46% among 330,000; calls by dose curve; tested in A549 cells; also: potency is read from the fitted curve at half-maximal effect; nearly all actives have a fitted effect of over 30% in size
Sm TGR block: blocks Schistosoma mansoni thioredoxin glutathione reductase; purified TGR, DTNB reduction, TNB absorbance 405 nm; Potency, µM (highest dose often 114 µM), for inactives: at the highest dose activity change, negative = inhibition, usual class: inhibitors; hit rate 3% among 360,000; AID 485364; also: potency is read from the fitted curve at half-maximal effect; nearly all actives have a fitted effect of over 60% in size
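Kinetic colorimetric format: TGR-catalysed, NADPH-driven DTNB reduction monitored via TNB absorbance. Enzyme dispensed at 20 nM; compound exposure 15 min at room temperature before reaction start.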
FMDV inh: foot and mouth disease virus antiviral activity. FMDV antiviral cell-based qHTS. Potency, µM (titrated, usually from 57.9 µM), for inactives: at the top dose activity change, negative = inhibition, hits mostly inhibitors. hit rate 1.2% among 410,000; calls by dose curve; tested in HEK293T cells; also: read-out not given here; potency is read from the fitted curve at half-maximal effect; nearly all actives have a fitted effect of over 45% in size
VACV mCherry inh: vaccinia inhibition (mCherry reporter) | hit rate 0.63% among 310,000 | Vaccinia virus mCherry reporter infection, fluorescence | AID 720579 | Potency, µM (top dose mostly 36.5 µM), for inactives: top-dose activity change, negative = inhibition, most hits filed as inhibitors; calls by dose curve; tested in A549 cells; also: potency is read from the fitted curve at half-maximal effect; nearly all actives have a fitted effect of over 35% in size
HCMV antiviral: human cytomegalovirus inhibition | HFF cells, HCMV-luciferase reporter, 72 h; active compounds read low | activity change, negative = inhibition, % at 57.5 µM | hit rate 4.5% among 410,000 | AID 1259415; in the data active = activity change below about -60%; inconclusive = no clear call, values can overlap the other calls; inactive = above about -39%
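Cell-based, HFFs, 1000 cells/well, 16 h 37C; cpds in DMSO + HCMV-luc, MOI 1 PFU/cell; 72 h 37C; OneGlo luminescence after 5 min RT; norm. to buffer vs Salinomycin 10uM.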
HCV inhibitor: inhibitors of hepatitis C virus infection; Huh7.5.1 HCVcc-Cre infection, luciferase reporter, 44 h; AID 651820; Potency, µM (titrated, usually from 41.8 µM), for the others: at the top dose activity change, negative = inhibition, hits mostly inhibitors; hit rate 3.4% among 340,000; also: potency is read from the fitted curve at half-maximal effect
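A cell-based infection assay in which seeded cells (1,000 per well) receive test compound after 4 h, are inoculated with HCVcc-Cre at approximately 0.5 moi, and are incubated 44 h before luminescence detection.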
An asterisk follows results filed as active; i = inactive; ? = inconclusive; / = not tested or not shown; [ ] = another dose, or the depositor's remark. Unless noted, calls follow the shape of the dose curve; as a rule, active = well fitted curve in the direction sought with a large enough effect; inconclusive = small, poorly fitted or top-dose-only effect, or another doubt; inactive = no such curve, though single readings can be large; an effect the other way counts as inactive or inconclusive. % is scaled to controls: 0 for no effect and ±100 for the full control effect.

SMILES	VACV Venus inh	Sm TGR block	FMDV inh	VACV mCherry inh	HCMV antiviral	HCV inhibitor
CCn1c(SC)nc2c([nH]c3ccccc32)c1=O	-23%	2%	-3%	-23%	115	/
CCN1C(=O)Cc2cc(S(=O)(=O)N3CCOCC3)ccc21	0%	8%	-24%	i	42	-2%
O=C(NCc1ccco1)C(c1cccs1)N(Cc1ccccc1)C(=O)Cn1nnc2ccccc21 (configuration not stated)	-22%	-16%	-2%	/	-62*	-14%
O=C(O)CSc1c(-c2ccccc2)c2cc(Cl)ccc2[nH]c1=O	-16%	-2%	2%	-10%	-34	46%
Cc1ccc(S(=O)(=O)N2CCN(C(=O)CCNC(=O)c3ccccc3Cl)CC2)cc1	-10%	-4%	-18%	-3%	-10	37%
O=C(CCCN1CCN(c2ccccc2)CC1)c1ccc(F)cc1	-13%	/	-9%	i	-19	/
COc1ccc(N2C(c3cc(OC)cc(OC)c3)=Cc3ccccc3C2CC(C)=O)cc1 (configuration not stated)	-7%	/	-9%	9%	-31	/
CCn1c(/C(C#N)=C/c2ccccc2Cl)nc2ccccc21	8%	3%	-17%	8%	-73*	/
COc1ccc(OC)c(/C=C2\Cc3ccccc3C2=O)c1	-9%	/	/	-25%	/	/
Cc1ccc(NC(=S)/N=C(\N)Nc2nc(C)c3cc(C)ccc3n2)c(C)c1	?	-11%	-19%	i	-86*	2.8µM*
CCOc1ccc(CCNC(=O)CS(=O)(=O)Cc2nc(-c3ccc(OC)cc3)oc2C)cc1	-18%	-25%	-14%	-28%	-21	-13%
CCCCc1nn2c(=O)cc(COC(=O)c3ccc(NC(=O)c4cccs4)cc3)nc2s1	-17%	8%	3%	-3%	30	/
COc1ccc(NS(=O)(=O)c2cc(NC(=O)c3cnccn3)ccc2N2CCCC2)cc1	?	-12%	43%	-27%	?	?
Cc1cc(OC(C)C(=O)NCc2cccnc2)c2c(C)c(Cc3ccccc3)c(=O)oc2c1 (configuration not stated)	/	4%	5%	/	?	13µM*
COc1ccc(CN(C)Cc2cc(=O)n3ccsc3n2)c(OC)c1OC	-2%	0%	-18%	i	-18	3%
O=C(Cn1nc(CNc2ccc(Br)cc2)[n+]2c1CCCCC2)c1ccc([N+](=O)[O-])cc1	-15%	50µM*	-12%	-19%	-92*	-6%
O=C(CCSCc1cccc(Cl)c1)NCCc1ccccc1	-11%	10%	-11%	-17%	-12	5%
O=S(=O)(NCC1CCCO1)c1ccc(-c2ccc(Cl)cc2)cc1 (configuration not stated)	-17%	8%	37%	-18%	-60*	?
Cc1cc2cc(C(c3nnnn3C3CCCC3)N(Cc3cccnc3)Cc3ccco3)c(=O)[nH]c2cc1C (configuration not stated)	-21%	?	?	-10%	-67*	-8%
Cc1[nH]cc(Br)c(=O)c1Oc1ncc(C(F)(F)F)cc1Cl	-6%	9%	-6%	i	24	5%
CC(=O)Nc1ccc(-c2ccnc3c2CC(C(=O)NCc2ccco2)O3)cc1 (configuration not stated)	?	/	-14%	?	-70*	/
O=C(CSc1nnc(-c2cc(-c3cccs3)nc3ccccc23)o1)NC1CCCCC1	?	-1%	-16%	/	?	4%
O=C(NCCc1csc(-c2ccccc2)n1)c1c(F)cccc1F	-23%	20%	-8%	-14%	-28	?
Cc1ccc(OCC(=O)Nc2ccccc2F)cc1	-4%	/	11%	-2%	-1	2%
Cc1ccc2nc(C)cc(C(=O)NC3CCCCCC3)c2c1	/	/	-13%	/	6	9%
SMILES	VACV Venus inh	Sm TGR block	FMDV inh	VACV mCherry inh	HCMV antiviral	HCV inhibitor
Cc1cccc(CSCCNC(=O)CCSc2ccccc2)c1	-10%	0%	-10%	-5%	-33	25%
O=C(CCC1CCCC1)N1CCC(N2CCN(c3ccccc3)CC2)CC1	/	-10%	-21%	/	-6	-7%
Cc1ccc(OCC(=O)Nc2ccc3nn(-c4ccc(C)cc4)nc3c2)cc1	9%	0%	40%	-4%	96	/
CC(=O)Nc1ccc(NC(=O)c2ccc(CN3CCc4ccccc4C3)cc2)cc1	-7%	-1%	-17%	i	-17	-5%
CCCCCCOc1ccc(CN2CCN(CCO)CC2)cc1	/	38%	5%	/	-37	10µM*
COC(=O)c1ccc(/C=N/NC(=O)c2ccc3nc[nH]c3c2)cc1	/	-7%	6%	/	?	8%
O=C(/C=C\c1ccccc1[N+](=O)[O-])Nc1ccccc1	/	3%	5%	/	57	-25%
CC1CCN(C(=O)COC(=O)CNC(=O)c2ccccc2F)CC1	-15%	2%	-3%	-11%	-26	16%
COc1cccc(NC(=O)Cn2nnc(-c3nc(-c4ccccc4)no3)c2N)c1	-6%[7.34 µM]	7%	18%	-12%[7.34 µM]	-8	/
Oc1ccc2c(c1)oc1cc(O)ccc12	?	-6%	61%	10µM*	?	?
COc1ccc(OC)c(NC(=O)Cn2ccn(-c3ccc(OC)c(OC)c3)c(=O)c2=O)c1	-4%	1%	-6%	-1%	-15	/
Cc1cc([N+](=O)[O-])ccc1NC(=O)c1cccc(NC(=O)C(C)C)c1	-18%	1%	71%	-27%	-10	11µM*
O=C(O)CCCN1C(=O)/C(=C/C=C/c2ccco2)SC1=S	37%	1.8µM*	?	-11%	?	42%
CN(C(=O)NC(=O)C1=C(N2CCOCC2)/C(=C/c2ccccc2)CC1)S(C)(=O)=O	-5%	16µM*	/	-18%	68	-1%
COc1cccc2sc(=NC(=O)CS(=O)(=O)c3ccc(F)cc3)n(C)c12	-7%	-3%	?	-17%	-19	2%[8.37 µM]
Cc1ccc(/C=C/C(=O)NCCc2c[nH]c3ccccc23)o1	-17%	14µM*	19%	i	-27	?
C#CCNC(=O)C1=C[C@H](C2CCCCC2)C[C@H](OCCCCO)O1	-6%	13µM*	-9%	i	-17	8%
